Assay outcomes deposited in PubChem by several laboratories.
This is a sample that favours compounds with a hit; in the whole collection about 1.8% have one here.
Gli-Sufu antag = Gli-Sufu pathway antagonists, primary screen, luciferase luminescence, Sufu-KO-LIGHT cells, uHTS | Sufu-KO-LIGHT fibroblasts, Gli luciferase reporter luminescence | inhibition, % at 5 µM | hit rate 0.74% among 340,000 | AID 588413, 2011;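 active = inhibition above about 55%, limit read from the data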;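 also: 0% = DMSO-treated cells and 100% = wells with medium but no cells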
697 NFkB inh = inhibitors of PMA/ionomycin-induced NF-kB reporter, 697 cells, primary screen, B-cell NF-kB inhibitor project, cell-based, luminescence, uHTS; hit rate 0.33% among 330,000; inhibition, % at 4 µM; 697 B-cell NF-kB luciferase reporter, 16 h; in the data active = inhibition above about 35%
Beta apoptosis = inhibitors of cytokine-induced beta cell apoptosis, primary screen, luminescence | hit rate 0.8% among 300,000 | INS-1E cytokine-induced death, ATP luminescence, 48 h; percent of positive-control rescue, neutral wells zero | AID 435005, 2010 | protection from apoptosis, % (test concentration not listed);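 active = Every replicate reaches about 75%, or at least half do and their mean reaches it too, limit read from the data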;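 also: 0% = cytokine-treated negative control wells and 100% = positive control rescue; higher means more ATP so stronger rescue from cytokine killing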
Jurkat NFkB inh = inhibitors of induced NF-kB luciferase reporter, primary screen, TCR NF-kB activation inhibitor project, cell-based, luminescence, uHTS; Jurkat, PMA/ionomycin-induced NF-kB luciferase reporter; inhibition, % at 4 µM; hit rate 0.53% among 330,000; AID 435003, 2010; in the data active = inhibition above about 50%
Jurkat NFkB conf = PMA/ionomycin-induced NF-kB reporter inhibitors, Jurkat retest, confirmation, T-cell NF-kB inhibitor project, cell-based, luminescence, single concentration; inhibition, % at 4 µM; hit rate 27% among 2,700; Jurkat NF-kB luciferase, 16 h; shares compounds with Jurkat NFkB inh;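 active = inhibition reaching about 45% at 4 µM in either replicate, limit read from the data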;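 also: plate controls were PMA/ionomycin stimulated DMSO wells for no effect and unstimulated DMSO wells for full effect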
Starred values were filed as active, the others as inactive; . = no result shown.

SMILES	Gli-Sufu antag	697 NFkB inh	Beta apoptosis	Jurkat NFkB inh	Jurkat NFkB conf
CCOc1cc(/C=N/NC(N)=O)ccc1OCC(=O)Nc1ccc(C)c(C)c1	0	8	0	6	.
O=C(Nc1ccccc1)Nc1ccccc1NS(=O)(=O)c1cccs1	3	14	-3	8	.
CCN(CC)CCNC(=O)c1ccc(NC(=O)c2ccc(COc3ccccc3)cc2)cc1	12	-31	1	-3	.
CCN(c1ccccc1)S(=O)(=O)c1ccc(C(=O)NC2CCN(Cc3ccccc3)CC2)cc1	47	27	84*	74*	65*
CCCCCCCCCCCCCCCC[n+]1ccc(/C=N/O)cc1	73*	9	123*	80*	54*
CCC(C)(C)c1ccc(OCCCC[n+]2cccc(C)c2C)c(C(C)(C)CC)c1	85*	34	117*	94*	75*
O=C(Nc1c(Cl)cc(Cl)cc1C(=O)NCc1cccnc1)c1ccc(Cl)cc1Cl	3	5	12	-6	.
Nc1c(N(CCO)C(=O)C2CCCC2)c(=O)[nH]c(=O)n1Cc1ccccc1	30	9	5	16	.
Clc1ccc2c(c1)C(C1=NCCN1)c1ccccc1CS2 (configuration not stated)	9	5	6	63*	43*
O=C(N/N=C\c1c(O)ccc2ccccc12)c1cncc(Br)c1	85*	-8	88*	52*	79*
Cc1ccc(O)c(NC(=O)CCC2CCCCC2)c1	-6	3	-11	64*	40
Cc1cccc(N2CCN(C(=O)c3ccc(CS(=O)(=O)c4ccccc4C)o3)CC2C)c1 (configuration not stated)	17	9	21	65*	52*
Cc1ccc(C(=O)NC2c3ccccc3-c3ccccc32)cc1	-2	-24	-2	60*	2
Cn1c(=O)oc2cc(S(=O)(=O)N3CCc4ccccc43)ccc21	7	-16	-1	10	.
Cc1ccc(Nc2cc(C)nn2-c2nc(C)cc(=O)[nH]2)cc1	92*	-107	98*	97*	68*
COc1ccccc1N1CCN(C(=O)c2cc3c(=O)n(C)c4ccccc4c3n2C)CC1	-8	-36	4	-6	.
CCCCCCCCOC(=O)c1c(CSC(=N)N)n(C)c2cc(Br)c(OC(C)=O)cc12	23	-8	-1	15	.
COc1ccc(-c2csc(NC(=O)C3CCN(c4ncnc5sc(C)c(C)c45)CC3)n2)cc1OC	72*	-6	112*	53*	39
Cc1cccn2cc(-c3ccc(F)cc3)nc12	-119	-198	.	-167	-93
COc1ccc2cc(-c3ccccc3F)ncc2c1	-64	-229	5	-186	-109
Cc1csc2nc(COC(=O)c3ccc(Cl)c([N+](=O)[O-])c3)cc(=O)n12	-13	24	-1	53*	26
Cc1cc(C)cc(N(CC(=O)N/N=C/c2ccncc2)S(=O)(=O)c2ccccc2)c1	3	11	-2	-3	.
CCOC(=O)C1=C(C)NC(SC)=C(C#N)C1CC(C)C (configuration not stated)	-6	-66	3	57*	17
CCCCN1/C(=C/c2ccc3ccccc3[n+]2CC)Sc2ccccc21	88*	33	.	87*	67*
O=C1CC(c2cccc(Br)c2)c2cc3c(cc2N1)CCC3 (configuration not stated)	10	-72	.	54*	45
SMILES	Gli-Sufu antag	697 NFkB inh	Beta apoptosis	Jurkat NFkB inh	Jurkat NFkB conf
NC(=O)c1ccccc1NC(=O)c1ccc2ccccc2c1	-127	-224	.	-175	-105
CCc1ccc(/C=N/NC(=O)c2cc(-c3ccncc3)nc3ccccc23)s1	22	-75	.	63*	50*
Cc1cccc(N(C)S(=O)(=O)c2ccc(-c3cc(C)no3)s2)c1	8	7	7	43	.
CCOC(=O)C(C)Oc1cccc2c(=O)n(CC(=O)NCc3ccc4c(c3)OCO4)ccc12 (configuration not stated)	15	-62	17	52*	54*
CC(C)N(C)Cc1cn(C)nc1-c1ccc(Oc2ccccc2)cc1	19	-20	-4	-10	.
CCOC(=O)COc1cccc2c(=O)n(CC(=O)N3CCCCC3)ccc12	3	12	-3	-4	.
CCN1C(=C2C(=O)c3ccccc3C2=O)C=Cc2ccccc21	-10	-20	6	-10	.
CCOCCCNC(=O)c1ccc2c(c1)ncn2-c1ccc(C)cc1C	31	10	-6	11	.
CCOc1ccc(NC(=O)CCC(=O)N2CCSc3ccccc32)cc1	-3	-11	-4	6	.
CSc1nc2ccccc2cc1/C=C(\C#N)c1cccc(Cl)c1	7	-34	20	54*	3
CCC1(c2ccc(F)cc2)NC(=O)N(CC(=O)Nc2ccc(-c3nc4ccc(C)cc4s3)cc2)C1=O (configuration not stated)	-115	-178	92*	-186	-82
CCOC(=O)C1=C(c2ccccc2)O/C(=C(/C#N)C(F)(F)F)S1	.	-230	116*	75*	54*
CCOC(=O)c1c(C)[nH]c(C(=O)OCc2ccccc2F)c1C	-72	-196	15	-166	-115
CC(=O)NC(c1ccc(C)cc1)c1cc([N+](=O)[O-])c2cccnc2c1O (configuration not stated)	13	-47	71	4	.
CCC(CO)Oc1cc(NC(=O)c2ccc(C)cc2)c2ncn(C(C)C)c2c1 (configuration not stated)	-7	15	-1	12	.
Cc1cc(C)cc(Nc2nc3ccccc3c(=O)[nH]2)c1	1	11	0	6	.
O=C(Nc1nc2ccccc2[nH]1)c1cccc(F)c1	-19	-190	.	-150	-107
CC(C)NCC(O)Cn1c2c(c3ccccc31)CCc1c-2cnn1-c1ccccc1 (configuration not stated)	15	-165	113*	59*	-12
O=C(Nc1ccc(NC(=O)c2cccnc2)cc1)c1ccccc1	-11	2	0	-4	.
Cc1ccc(S(=O)(=O)c2nc(S(C)(=O)=O)sc2N2CCOCC2)cc1	7	5	-6	25	.
O=C(NCc1ccccc1)C(=O)Nc1nc(C23CC4CC(CC(C4)C2)C3)cs1	-2	-5	35	13	.
Fc1ccc(-n2nnc(-c3cccnc3Cl)n2)cc1	-115	-152	-2	-152	-76
Cc1ccccc1C(=O)N1CCN(c2ccc(NC(=O)c3cccnc3)cc2)CC1	-4	-11	75*	-13	.
CC(=O)[C@@]1(O)CC[C@H]2[C@@H]3CCC4=CC(=O)CC[C@]4(C)[C@H]3[C@@H](O)C[C@@]21C	5	-2	-2	21	.
CN(C)c1ccc(/C=N/n2ncc3ccccc32)cc1	-67	-159	9	-174	-65
CC[n+]1c(/C=C/c2c[nH]c3ccccc23)ccc2cc(C)ccc21	90*	-59	.	93*	30
Cc1ccc(S(=O)(=O)N2CCN(C(=O)c3c(C)nn(-c4ccccc4)c3Cl)CC2)cc1	13	-26	.	11	.
Cc1cccc(NC(=S)NNc2ncc(C(F)(F)F)cc2Cl)c1	3	-39	10	2	.
Cn1c(=O)oc2cc(S(=O)(=O)N3CCCc4ccccc43)ccc21	39	-47	-6	55*	32
